Measurements taken from PubChem BioAssay (Tox21).
Values joined by “and” are separate entries in the source; they are usually repeats but may differ in a detail not shown here. Identical values can stand only once. Inconclusive results are not listed. Active and inactive are the calls of the source. Unless noted, calls come from the whole dose curve; as a rule, active = well fitted curve in the direction sought with a large enough effect in the repeat runs; inconclusive = weak or mixed curves; inactive = no such curve, though single readings can be large; an effect the other way counts as inactive or inconclusive.

Columns and labels:
[1] = qHTS assay to identify small molecule agonists of the hypoxia (HIF-1) signaling pathway - cell viability counter screen (AID 1224844; calls by dose curve; note: nearly all actives have a fitted effect of over 50% in size)
Summary of the method: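 Luminescent ATP content (CellTiter-Glo, 30 min, room temperature) served as the viability measure in HRE-bla ME-180 cells exposed to compounds for 17 hrs in low-serum medium (0.5% dialyzed FBS).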

[2] = qHTS assay to identify small molecule agonists of H2AX (AID 1224845; active = well fitted activation curve with a large enough effect in the signal ratio in the repeat runs, not every such curve was filed as active; the % refers to the signal ratio)
Summary of the method: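 Phospho-H2AX Ser139 measured by HTRF (ex 320 nm; em 665 and 620 nm) after 24 hr antibody incubation. Compounds, 15 concentrations, 0.76% DMSO, were applied to CHO-K1 cells for 3hr at 37C before lysis.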

[3] = qHTS assay to identify small molecule agonists of the hypoxia (HIF-1) signaling pathway (AID 1224846; active = well fitted activation curve with a large enough effect in the signal ratio in the repeat runs, not every such curve was filed as active; the % refers to the signal ratio)
Summary of the method: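 Measured by blue/green FRET after loading CCF4-AM: beta-lactamase expressed from a hypoxia response element in ME-180 cells. Test agents were delivered in DMSO and left 17 hrs; cells had been plated 5 hrs earlier in low-serum (0.5% dialyzed FBS) medium.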

[4] = qHTS assay to identify small molecule agonists of H2AX - cell viability counter screen (AID 1224847; calls by dose curve;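 note: wild-type CHO-K1 cells; top concentration of the series differs between compounds; nearly all actives have a fitted effect of over 30% in size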)
Summary of the method: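 CHO-K1 wt, 1000 cells/well, o/n 37C; cpds 15 conc, 3 h 37C, 0.76% DMSO; CellTiter-Glo, 30 min RT, luminescence.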

[5] = qHTS assay to identify small molecule antagonists of the estrogen related receptor (ERR) signaling pathway from Tox21 library (AID 1224848); note: nearly all actives have a fitted effect of over 50% in size
Summary of the method: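 Reading was by luminescence 30 min after ONE-Glo addition. Before that, ERR cells at 2,000 per well had rested 6 h at 37 C/5% CO2 and then received pin-tooled compounds in DMSO for 18 h at 37 C.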

[6] = qHTS assay to identify small molecule agonists of the estrogen related receptor (ERR) signaling pathway from Tox21 library (AID 1224849; calls by dose curve; note: nearly all actives have a fitted effect of over 15% in size); conditions: ERR reporter cell line, ONE-Glo luciferase, 18 h; at 92.4 µM (top of the series)
Summary of the method: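 We plated ERR reporter cells, waited 6 h, added compounds in DMSO by pin tool and incubated them 18 h at 37 C. ONE-Glo was then added and luminescence read after 30 min.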

[7] = qHTS RealTime-Glo MT Cell Viability Assay in HepG2 cells - 24 hour (AID 1224867); note: nearly all actives have a fitted effect of over 50% in size
Summary of the method: (§1)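 qHTS, HepG2, 600 cells/well, RealTime-Glo (NanoLuc + prosubstrate) added with cells; 5 h preincubation; DMSO compound addition; 37 C; luminescence at 0/8/16/24/32/40 h.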

[8] = qHTS RealTime-Glo MT Cell Viability Assay in HEK293 cells - 32 hour (AID 1224868); note: top concentration of the series differs between compounds; nearly all actives have a fitted effect of over 50% in size
Summary of the method: (§2)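 Assay medium contained NanoLuc luciferase plus cell-permeant prosubstrate, added with HEK293 cells at 600 cells/well. After 5 h at 37 C/5% CO2 compounds were added; plates stayed at 37 C for 40 h with serial luminescence reads.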

[9] = A CellTox Green Cytotoxicity Assay to monitor cytotoxicity in HEK293 cells - 0 hour (AID 1224869); note: nearly all actives have a fitted effect of over 50% in size
Summary of the method: (§3)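 Each value comes from one timepoint of a single continuous run in which HEK293 cells with CellTox Green were exposed to compound for up to 40 h at 37 C, dye fluorescence rising with cell death.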

[10] = qHTS RealTime-Glo MT Cell Viability Assay in HepG2 cells - 40 hour (AID 1224870); note: nearly all actives have a fitted effect of over 50% in size
Summary of the method: (§4)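 Real-time viability: cells seeded at 600 per well together with NanoLuc and cell-permeant prosubstrate, compounds added after 5 h incubation. Luminescence tracked at 0, 8, 16, 24, 32 and 40 h of exposure.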

[11] = A CellTox Green Cytotoxicity Assay to monitor cytotoxicity in HEK293 cells - 40 hour (AID 1224871); note: nearly all actives have a fitted effect of over 45% in size
Summary of the method: as §3

[12] = qHTS RealTime-Glo MT Cell Viability Assay in HEK293 cells - 16 hour (AID 1224872)
Summary of the method: as §2

[13] = qHTS RealTime-Glo MT Cell Viability Assay in HepG2 cells - 8 hour (AID 1224873); note: nearly all actives have a fitted effect of over 55% in size
Summary of the method: as §4

[14] = qHTS RealTime-Glo MT Cell Viability Assay in HEK293 cells - 40 hour (AID 1224874); conditions: RealTime-Glo luminescence; max response: stronger effect = lower value; note: nearly all actives have a fitted effect of over 50% in size
Summary of the method: (§5)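 qHTS format; HEK293 cells with NanoLuc/prosubstrate reagent, 37 C/5% CO2 for 5 h pre-dosing; compounds 23 nL in DMSO; luminescence at each time point reflects viable cells.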

[15] = A CellTox Green Cytotoxicity Assay to monitor cytotoxicity in HEK293 cells - 24 hour (AID 1224875); note: nearly all actives have a fitted effect of over 45% in size
Summary of the method: as §3

[16] = qHTS RealTime-Glo MT Cell Viability Assay in HepG2 cells - 32 hour (AID 1224877); note: nearly all actives have a fitted effect of over 55% in size
Summary of the method: as §1

[17] = A CellTox Green Cytotoxicity Assay to monitor cytotoxicity in HepG2 cells - 24 hour (AID 1224878); note: nearly all actives have a fitted effect of over 45% in size
Summary of the method: (§6)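 Continuous culture of HepG2 cells with a membrane-impermeant DNA dye; rising fluorescence marks dead cells. Compound exposure lasted up to 40 h at 37 C, with reads every 8 h from 0 h.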

[18] = A CellTox Green Cytotoxicity Assay to monitor cytotoxicity in HepG2 cells - 40 hour (AID 1224879); note: nearly all actives have a fitted effect of over 40% in size
Summary of the method: as §6

[19] = A CellTox Green Cytotoxicity Assay to monitor cytotoxicity in HepG2 cells - 16 hour (AID 1224876); note: nearly all actives have a fitted effect of over 45% in size
Summary of the method: as §6

[20] = qHTS RealTime-Glo MT Cell Viability Assay in HEK293 cells - 0 hour (AID 1224880)
Summary of the method: as §5
% is set by controls: 0 for no effect and ±100 for the full control effect.

O=P(OCCCl)(OCCCl)OCCCl
inactive: Potency [1] | Potency [2] | outcome [3] | Potency [4] | Potency [5] | activity change, positive = activation [6] 1.87% and 3.07% | Potency [7] | Potency [8] | Potency [9] | Potency [10] | Potency [11] | Potency [12] | Potency [13] | max response [14] -9.18% and -11.6% | Potency [15] | Potency [16] | Potency [17] | Potency [18]

CN(C)P(=O)(N(C)C)N(C)C
inactive: Potency [1] | Potency [2] | outcome [3] | Potency [4] | Potency [5] | activity change, positive = activation [6] 5.26% and 10.2% | Potency [7] | Potency [8] | Potency [9] | Potency [10] | Potency [11] | Potency [12] | Potency [13] | max response [14] 3.42% and 6.93% | Potency [15] | Potency [19] | Potency [16] | Potency [17] | Potency [18]

ClC(Cl)(Cl)Br
inactive: Potency [1] | Potency [2] | outcome [3] | Potency [4] | Potency [7] | Potency [8] | Potency [9] | Potency [10] | Potency [11] | Potency [12] | Potency [13] | max response [14] -0.387% and 6.81% | Potency [15] | Potency [19] | Potency [16] | Potency [17] | Potency [18]

CN(C)c1ccccc1
inactive: Potency [1] | Potency [2] | outcome [3] | Potency [4] | Potency [5] | activity change, positive = activation [6] -1.62% and 6.09% | Potency [7] | Potency [8] | Potency [9] | Potency [10] | Potency [11] | Potency [12] | Potency [13] | max response [14] 0.0564% and 11.3% | Potency [19] | Potency [16] | Potency [17] | Potency [18] | Potency [20]

c1ccc(C2CO2)cc1 (stereo unspecified)
inactive: Potency [1] | Potency [2] | outcome [3] | Potency [4] | Potency [7] | Potency [8] | Potency [9] | Potency [10] | Potency [11] | Potency [12] | max response [14] -2.54% and -3.91% | Potency [15] | Potency [19] | Potency [16] | Potency [17] | Potency [18]

N#CCCCCC#N
inactive: Potency [1] | Potency [2] | outcome [3] | Potency [4] | Potency [5] | activity change, positive = activation [6] 8.89% and 3.44% | Potency [8] | Potency [9] | Potency [10] | Potency [11] | Potency [12] | max response [14] 1.71% and 10.7% | Potency [19] | Potency [16] | Potency [17] | Potency [18] | Potency [20]

CCNCC
inactive: Potency [1] | Potency [2] | outcome [3] | Potency [4] | Potency [5] | activity change, positive = activation [6] 1.09% and 1.12% | Potency [7] | Potency [8] | Potency [9] | Potency [10] | Potency [11] | Potency [12] | max response [14] -0.119% and -1.58% | Potency [19] | Potency [16] | Potency [17] | Potency [18] | Potency [20]

CC(C)Nc1nc(Cl)nc(NC(C)C)n1
inactive: Potency [1] | Potency [2] | outcome [3] | Potency [4] | Potency [5] | activity change, positive = activation [6] 1.71% and -9.11% | Potency [7] | Potency [8] | Potency [9] | Potency [10] | Potency [11] | Potency [12] | Potency [13] | max response [14] -12.4% and -17.3% | Potency [15] | Potency [19] | Potency [16] | Potency [17] | Potency [18] | Potency [20]

ClCC(Cl)CCl
inactive: Potency [1] | Potency [2] | outcome [3] | Potency [4] | Potency [5] | activity change, positive = activation [6] 8.78% and 5.09% | Potency [7] | Potency [8] | Potency [9] | Potency [10] | Potency [11] | Potency [12] | Potency [13] | max response [14] 3.83% and -1.84% | Potency [16] | Potency [17] | Potency [18] | Potency [20]

Clc1cccc(Cl)c1
inactive: Potency [1] | Potency [2] | outcome [3] | Potency [4] | Potency [5] | activity change, positive = activation [6] -0.0986% and 9.44% | Potency [7] | Potency [8] | Potency [9] | Potency [10] | Potency [11] | Potency [12] | max response [14] 0.4% and 0.365% | Potency [19] | Potency [16] | Potency [17] | Potency [18]

Nc1ncn[nH]1
inactive: Potency [1] | Potency [2] | outcome [3] | Potency [4] | Potency [7] | Potency [8] | Potency [9] | Potency [10] | Potency [11] | Potency [12] | Potency [13] | max response [14] -0.91% and 1.15% | Potency [15] | Potency [19] | Potency [16] | Potency [17] | Potency [18]
